Our source for the activity change, negative = inhibition and Potency values is PubChem BioAssay (NCATS).

Results filed as inconclusive are left out. A call without a number means that no potency is given here. Unmarked numbers belong to inactive results. Active and inactive are the calls of the source. Calls follow the shape of the dose curve; as a rule, active = well fitted inhibition curve with a large enough effect; inconclusive = small, poorly fitted or top-dose-only effect; inactive = flat fitted curve, though single readings scatter.

Chain of Calcium and integrin-binding protein 1 (Homo sapiens) (Q99828 whole entry, looked up): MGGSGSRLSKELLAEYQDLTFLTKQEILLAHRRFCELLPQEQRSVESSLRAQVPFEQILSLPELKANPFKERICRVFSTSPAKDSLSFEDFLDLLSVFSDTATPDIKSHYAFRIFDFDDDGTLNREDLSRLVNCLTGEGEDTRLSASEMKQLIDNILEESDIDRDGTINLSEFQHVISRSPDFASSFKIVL

The assay concerns the target Calcium and integrin-binding protein 1 (Homo sapiens) (UniProt Q99828). Description: Primary qHTS for Identification of Calcium Integrin Binding Protein 1 (CIB1) Competitor (AID 1508620).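 Also: GST tagged CIB1 binding a fluorescein labelled alphaIIb integrin peptide tracer; top concentration of the series differs between compounds.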 The settings on record: CIB1-GST / FITC-alphaIIb peptide fluorescence polarization; series mostly up to 114 µM. In outline:
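Fluorescence polarization competition: CIB1-GST (1 uM final) preincubated with compound 15 min at room temperature, then FITC-labeled alphaIIb peptide (100 nM final) added for another 15 min. Polarization read at Ex 480/Em 540.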
In general terms: Quantitative high-throughput screening tests each substance at several concentrations.
With `C[C@@H]1O[C@@H](O[C@@H]2[C@@H](O[C@@H]3O[C@@H](C)[C@H](O[C@@H]4OC[C@H](O)[C@H](O[C@@H]5OC[C@@H](O)[C@H](O)[C@H]5O)[C@H]4O)[C@@H](O[C@@H]4OC[C@](O)(CO)[C@H]4O)[C@H]3O)[C@H](OC(=O)[C@]34CCC(C)(C)C[C@H]3C3=CCC5[C@@]6(C)C[C@H](O)[C@H](O[C@@H]7O[C@H](CO[C@@H]8OC[C@H](O)[C@H](O)[C@H]8O)[C@@H](O)[C@H](O)[C@H]7O)C(C)(C)C6CC[C@@]5(C)[C@]3(C)C[C@H]4O)OC[C@H]2O)[C@H](O)[C@H](O)[C@H]1O` (stereo not given in full), the activity change, negative = inhibition was -4.21% [at 12.4 µM].

As to `CCOc1cc(C)c(Cl)cc1S(=O)(=O)n1cnc2ccccc21`, the Potency result was “inactive”. Still for that read-out and setting: with `COc1c2c(c(C)c3c1C(=O)OC3)OC1(C)CC(O)C34OC(OC)(CC(OC(C)=O)C3(C)C1C2)OC4(C)C` (stereo not given) the entry was “inactive”. The same measure, in the same setting: with `N#C[C@@H]1C[C@H](F)CN1C(=O)CNC1[C@H]2CN(C(=O)c3ccc(F)cc3)C[C@@H]12` (stereo not given in full) the entry was “inactive”; with `COC(=O)c1ccnc(-c2cc(C(=O)NCCc3ccccc3)ccn2)c1`, “inactive”; with `C=C[C@]1(C)C=C2CCC3C(C)(CCC[C@@]3(C)C(=O)O)C2CC1` (stereo not given in full), “inactive”. The same measure, in the same setting: with `O=c1[nH]ccc2cc(OC3CCNCC3)ccc12` the entry was “inactive”; with `COc1cc2c(cc1OC)CC(=O)N(CCCNC[C@H]1Cc3cc(OC)c(OC)cc31)CC2`, “inactive”; with `O=C(O)c1cn(C2CC2)c2cc(N3C[C@@H]4C[C@H]3CN4)c(F)cc2c1=O`, “inactive”.

Consider `COc1cc(C)c(C(=O)Oc2cc(C)c(C(=O)Oc3cc(C)c(C(=O)NC(C)C(=O)O)c(O)c3)c(O[C@@H]3O[C@H](CO)[C@@H](O)[C@H](O)[C@H]3OC(C)=O)c2)c(OC)c1` (stereo not given in full), for which the Potency result is “inactive”.
